Among the data in PubChem BioAssay (NCI) are growth values, retold here.

Test systems include SK-MEL-2 melanoma; EKVX NSCLC; SN12C renal; UO-31 renal; TK-10 renal; ACHN renal; CAKI-1 renal; A498 renal; CCRF-CEM leukemia; MOLT-4 leukemia; SR leukemia; RPMI-8226 leukemia; OVCAR-8 ovarian; OVCAR-5 ovarian; OVCAR-4 ovarian; SK-OV-3 ovarian; OVCAR-3 ovarian; HS 578T breast; NCI/ADR-RES ovarian; IGROV1 ovarian.
Common to all, as to assay: NCI-60 one-dose screen, 48 h (100 = growth as untreated, 0 = no growth, -100 = all killed)
Holding throughout (conditions): 10 µM unless noted

This is part of a sample that, as a whole, favours compounds with a hit. Of some 83,000 tested, about 20% had one in any assay.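 The test compound was applied at a single concentration to cells in 96-well plates for 48 hours, and percent growth was recorded.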 Values without a mark were called inactive. The source made the active and inactive calls. How the source made its calls: active means growth percent below 10; inactive means the rest.

Take `O=C(O)c1ccc(CNS(=O)(=O)c2ccc3ccccc3c2)cc1`: the growth with SK-MEL-2 melanoma is 0.434% (active); in the test on EKVX NSCLC, 111%; in the test on SN12C renal it was 100%; in the test with UO-31 renal, 94.7%; in the test on TK-10 renal, 109%; in the test on ACHN renal, 101%. The growth is 112% in the test on CAKI-1 renal; 102% with A498 renal; 117% with CCRF-CEM leukemia; 84.1% in the test on MOLT-4 leukemia; 33.4% in the test with SR leukemia; 112% in the test on RPMI-8226 leukemia. In addition, the growth in the test with OVCAR-8 ovarian was 67.7%; in the test with OVCAR-5 ovarian, 115%; in the test with OVCAR-4 ovarian it was 98.3%; in the test with SK-OV-3 ovarian, 109%; in the test on OVCAR-3 ovarian it was 94.9%; in the test on HS 578T breast, 81%. Also, in the test on NCI/ADR-RES ovarian, the growth was 128%.

For `Cc1ccccc1NC(=O)NC(CC(N)=O)c1ccc2c(c1)nc(-c1cccc(Oc3ccc(C(C)(C)C)cc3)c1)n2CCCN1CCCCC1C` (configuration not stated), the growth in the test on SK-MEL-2 melanoma was 51.8%; with EKVX NSCLC it was 79.2%; in the test with SN12C renal it was 59.1%; with UO-31 renal, 88.6%; with TK-10 renal, 31.1%; with ACHN renal it was 74.4%. In addition, the growth with CAKI-1 renal was 92.6%; with A498 renal it was 69.4%; with CCRF-CEM leukemia it was 1.56% (active); with MOLT-4 leukemia, -10.6% (active); in the test on SR leukemia it was -33.9% (active); with RPMI-8226 leukemia, -29.2% (active). Also, the growth in the test with OVCAR-8 ovarian was 3.11% (active); with OVCAR-5 ovarian, 88.8%; in the test on SK-OV-3 ovarian, 103%; in the test with IGROV1 ovarian it was 46.4%; with OVCAR-3 ovarian, 53.2%; in the test on HS 578T breast it was 6.75% (active). In addition, the growth in the test on NCI/ADR-RES ovarian was 94.3%.

As for `COc1ccc2nc(N/N=C(\C)c3ccccn3)cc(C)c2c1`, the growth was -22.8% (active) with SK-MEL-2 melanoma; -84.4% (active) in the test with EKVX NSCLC; 11.8% in the test with SN12C renal; -31% (active) in the test on UO-31 renal; 18.4% in the test with TK-10 renal; -13.8% (active) with ACHN renal. Besides, the growth in the test with CAKI-1 renal is -3.71% (active); in the test with A498 renal, -64.5% (active); in the test on CCRF-CEM leukemia it was -37.4% (active); in the test on MOLT-4 leukemia, -49.9% (active); in the test on SR leukemia, -40.9% (active); with RPMI-8226 leukemia, -25.1% (active). In addition, the growth is 0.111% (active) with OVCAR-8 ovarian; 20% in the test with OVCAR-5 ovarian; 15.8% in the test with SK-OV-3 ovarian; -44.1% (active) in the test on IGROV1 ovarian; -78.5% (active) with OVCAR-3 ovarian; 6.09% (active) in the test on HS 578T breast. For the same molecule, the growth in the test with NCI/ADR-RES ovarian is 12.4%.

As for `CO[C@H]1/C=C/O[C@@]2(C)Oc3c(C)c(O)c4c(O)c(c(/C=N/N5C(C)CN(Cc6ccc(C#N)cc6)CC5C)c(O)c4c3C2=O)NC(=O)/C(C)=C\C=C\[C@H](C)[C@H](O)[C@@H](C)[C@@H](O)[C@@H](C)[C@H](OC(C)=O)[C@@H]1C` (some centres not stated), the growth was 61.2% with SK-MEL-2 melanoma; 17.1% in the test with EKVX NSCLC; 39.4% in the test with SN12C renal; 24.6% with UO-31 renal; 19.7% in the test with TK-10 renal; 26.3% in the test with ACHN renal. Further, the growth in the test on CAKI-1 renal is 39.1%; in the test on A498 renal it was 20.5%; with CCRF-CEM leukemia, 12.1%; with MOLT-4 leukemia it was -2.17% (active); with SR leukemia, 19.3%; with RPMI-8226 leukemia, -6.25% (active). Moreover, the growth with OVCAR-8 ovarian is 49.7%; with OVCAR-5 ovarian it was 27.1%; with SK-OV-3 ovarian, 18.5%; in the test with IGROV1 ovarian, 40.6%; in the test with OVCAR-3 ovarian it was -21.1% (active); with HS 578T breast it was 45.6%. The growth in the test with NCI/ADR-RES ovarian was 40.1%.

Consider `CCc1ccc(-c2nc(SCC(=O)NC3CCCCC3)n[nH]2)cc1`, for which the growth was 10.2% in the test with SK-MEL-2 melanoma; 42.1% in the test on EKVX NSCLC; 76.4% in the test with SN12C renal; 69.8% in the test with UO-31 renal; 88.8% with TK-10 renal; 64.2% in the test on ACHN renal. The growth in the test on CAKI-1 renal was 85.9%; in the test on A498 renal, 86.4%; in the test on CCRF-CEM leukemia it was 55.3%; in the test on MOLT-4 leukemia it was 61.6%; in the test with SR leukemia, 12.6%; with RPMI-8226 leukemia it was 32.8%. Further, the growth with OVCAR-8 ovarian is 70%; with OVCAR-5 ovarian, 94.2%; with OVCAR-4 ovarian, 72.6%; in the test on SK-OV-3 ovarian it was 84.8%; in the test on OVCAR-3 ovarian, 64%; in the test with HS 578T breast it was 74.6%. Also, in the test on NCI/ADR-RES ovarian, the growth was 75.4%.

In the case of `O=C(NN1C(=O)c2cc(C(=O)O)c(C(=O)O)cc2C1=O)c1ccncc1`, the growth is 104% in the test on SK-MEL-2 melanoma; 108% in the test with EKVX NSCLC; 93.9% with SN12C renal; 112% in the test with UO-31 renal; 88.4% in the test on TK-10 renal; 102% in the test on ACHN renal. For the same molecule, the growth in the test with CAKI-1 renal was 98.2%; in the test with A498 renal, 112%; in the test with CCRF-CEM leukemia it was 103%; with MOLT-4 leukemia it was 98.6%; in the test on SR leukemia it was 119%; in the test on RPMI-8226 leukemia, 103%. The growth with OVCAR-8 ovarian was 112%; with OVCAR-5 ovarian, 107%; in the test with OVCAR-4 ovarian, 116%; in the test with SK-OV-3 ovarian, 110%; in the test on OVCAR-3 ovarian, 131%; in the test on HS 578T breast, 104%. In addition, the growth in the test on NCI/ADR-RES ovarian was 116%.

For the molecule `COc1ccc2c(c1)CC/C(=C\c1ccc(OCC(=O)Nc3nc4ccccc4s3)cc1)C2=O`, the growth in the test on SK-MEL-2 melanoma was 63%; in the test with EKVX NSCLC, 95.9%; in the test on SN12C renal, 88.3%; in the test with UO-31 renal, 22.2%; with TK-10 renal, 112%; in the test with ACHN renal, 97.2%. Also, the growth in the test with CAKI-1 renal was 79.3%; with A498 renal it was 117%; with CCRF-CEM leukemia, -37% (active); in the test on MOLT-4 leukemia, 71.2%; in the test with SR leukemia, 68.4%; in the test with RPMI-8226 leukemia it was 85.4%. Further, the growth in the test on OVCAR-8 ovarian was 98.3%; in the test with OVCAR-5 ovarian, 87.8%; with OVCAR-4 ovarian, 102%; in the test with SK-OV-3 ovarian, 104%; with OVCAR-3 ovarian, 116%; with HS 578T breast, 73.5%. For the same molecule, the growth in the test with NCI/ADR-RES ovarian was 102%.

Turning to `COC(=O)C1CCN(S(=O)(=O)c2ccc(-c3ccccc3)cc2)CC1`, the growth is 8.48% (active) with SK-MEL-2 melanoma; 108% with EKVX NSCLC; 105% with SN12C renal; 97.1% with UO-31 renal; 122% with TK-10 renal; 110% in the test with ACHN renal. Moreover, the growth in the test on CAKI-1 renal was 99.8%; with A498 renal, 125%; in the test on CCRF-CEM leukemia it was 138%; with MOLT-4 leukemia, 161%; with SR leukemia, 75.7%; with RPMI-8226 leukemia, 144%. The growth was 81.6% in the test on OVCAR-8 ovarian; 106% with OVCAR-5 ovarian; 103% with OVCAR-4 ovarian; 98.4% with SK-OV-3 ovarian; 114% with OVCAR-3 ovarian; 117% in the test on HS 578T breast. The growth with NCI/ADR-RES ovarian is 116%.
